Rows were chosen to be rich in hits. Some 3% of all compounds tested hit in one or more screens of this group.
SKKanGAS inh: SKKanGAS growth inhibition; AID 1662; 300,000 compounds, 1.3% hits; inhibition, % at 7.5 µM; S. pyogenes SKKanGAS, kanamycin growth, BacTiter-Glo, 6 h;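 active means mean replicate score, as percent of positive control median, at least 50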;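 further: strain carries kanamycin resistance gene driven by streptokinase promoter and grows in 40 µg/ml kanamycin; loss of luminescence reflects streptokinase promoter inhibition or plain growth inhibition; 0% = median of DMSO wells and 100% = positive control at its reference dose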
IEC-6 tox: counter-screen for KLF5 inhibitors: cytotoxicity in IEC-6 cells; AID 1825; inhibition, % at 5 µM; IEC-6 cytotoxicity, luminescence viability; 290,000 compounds, 0.78% hits; in the data active means inhibition above about 22%;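 further: 0% = plate median of test compound wells and 100% = cytotoxic reference compound wells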
CSC inhib: cancer stem cell inhibition. cancer stem cell-like cells viability, luminescence. inhibition, % at 7.5 µM. 300,000 compounds, 1.1% hits. AID 2717; in the data active means inhibition above about 75%; tested in HMLE shEcad cells
KLF5 inhibitor: suppresses KLF5 promoter-driven expression; 290,000 compounds, 0.23% hits; AID 1700; DLD-1 KLF5 promoter-luciferase reporter, luminescence; inhibition, % at 5 µM;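 active means inhibition above a per-plate limit of that plate's mean compound inhibition plus 3 SD, cut at about 60% in these data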;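 further: 0% = DMSO wells and 100% = LY294002 at 200 µM; higher means less KLF5 promoter-driven luciferase light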
aSyn UTR inh: 5' untranslated region of α-synuclein, MLPCN primary screen | alpha-synuclein 5'UTR reporter, inhibitor activity | inhibition, % (tested at 7.5 µM) | 300,000 compounds, 0.82% hits | AID 1813; in the data active means inhibition above about 60%;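 further: H4 neuroglioblastoma cells stably carrying SNCA 5'UTR luciferase fusion; 0% = DMSO wells and 100% = positive control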
Numbers without * were called inactive; ? = inconclusive; nt = no result given.

SMILES	SKKanGAS inh	IEC-6 tox	CSC inhib	KLF5 inhibitor	aSyn UTR inh
C=C(C)C1Cc2c(C)nn(-c3cccc4ccccc34)c2C1 (stereo not given)	?	-0.8	95.6*	-38.7	27.9
Clc1ccccc1N1CCN(Cc2c[nH]c3ccccc23)CC1	-1.0	nt	14.9	nt	64.1*
COc1cccc(C(=O)NC2CC3CCCC(C2)N3S(=O)(=O)c2ccccc2)c1 (stereo not given)	-13.4	-2.0	-0.4	-12.7	29.3
CCCOc1ccc2c(c1)C(=NN=C(N)N)c1cc(OCCC)ccc1-2	12.0	2.3	111.6*	-38.1	-45.8
Cc1ccc(C(=O)c2cc([N+](=O)[O-])ccc2N2CCCCC2)c(C)c1	2.2	89.4*	-5.0	37.5	69.5*
CC(=O)c1ccc(N2C(=O)CC(N3CCN(S(=O)(=O)c4cc(C)ccc4C)CC3)C2=O)cc1 (stereo not given)	nt	nt	8.4	nt	nt
Cc1c(Cl)cccc1NC(=O)CC1Sc2ccccc2NC1=O (stereo not given)	-5.8	3.4	0.4	-7.2	1.0
Cc1csc(NC(=O)c2c(O)c3c(n(CC(C)C)c2=O)CCCC3)n1	61.1*	-7.0	17.7	-32.0	18.3
CCCCC[C@@H]1C=C(C(=O)O)[C@H](c2ccc(Cl)c(Cl)c2)N1S(=O)(=O)c1ccc(C)cc1	nt	nt	98.4*	nt	nt
Clc1ccc(-c2nc(-c3ccccn3)no2)cc1Cl	-6.9	1.7	19.3	-88.3	34.3
CN(C)c1ccc(/C=N/NC(=O)COc2ccccc2)cc1	-4.0	-2.3	-11.8	-39.3	-31.7
CC(=O)Nc1cc(NC(C)=O)cc(C(=O)N2CCCC3CCCCC32)c1 (stereo not given)	3.9	-1.6	-3.7	-50.0	8.1
N=C1/C(=C\c2ccc(-c3cccc(C(=O)O)c3)o2)C(=O)N=C2SC=C(c3ccccc3)N12	79.0*	-9.9	-23.7	-39.3	-1.8
S=C(Nc1ccccc1)Nc1ccc(OCc2ccc(Cl)cc2Cl)cc1	-2.0	-7.1	nt	26.7	96.3*
O=C1CCNc2cc3ccccc3cc21	-5.6	16.0	22.8	3.1	77.7*
C/C(=N\NC(=O)C(C)n1nc(C)c([N+](=O)[O-])c1C)c1ccccc1O (stereo not given)	1.9	3.5	15.3	-53.6	77.8*
CCC(C)(C)NC(=O)CN(Cc1ccco1)C(=O)CCC(=O)Nc1nccs1	-4.3	4.7	-0.3	-30.5	3.3
O=C(Nc1nc(-c2ccccn2)cs1)c1cc2ccccc2o1	103.9*	17.8	46.6	-36.1	-60.8
Cc1ccc(-c2cc3cccc[n+]3cc2-c2ccc(C)cc2)cc1	-4.1	27.6*	3.7	14.6	50.6
O=C(NC1CCCCC1)c1ccc(-c2ccccc2)cc1	-13.6	nt	-2.5	nt	-2.3
Cc1ccc(-n2nc3ccc(N)cc3n2)c(C)c1	7.1	7.0	19.3	-47.9	65.9*
Nc1nn2cc(-c3ccc(Br)cc3)nc2c2ccccc12	25.5	15.5	nt	-95.7	-164.5
Cc1ccc2nc(-c3ccncc3)cc(-c3ccccc3)c2c1	-6.6	-5.7	30.6	4.9	15.7
Cc1nc(SCC(N)=O)c([N+](=O)[O-])[nH]1	12.0	1.5	-16.6	6.2	10.5
O=C(N/N=C/c1cc(Br)ccc1O)c1cccc(N2CCCC2=O)c1	26.9	-0.2	36.1	13.9	68.4*
SMILES	SKKanGAS inh	IEC-6 tox	CSC inhib	KLF5 inhibitor	aSyn UTR inh
CCc1cccc(NC(=O)NC(=O)Cn2nnc(C(=O)OC)c2C(=O)OC)c1	1.7	-2.5	-3.1	-7.6	1.7
Cc1ccc(C)n1-n1c(C)nc2sc(-c3ccccc3)cc2c1=O	6.0	3.0	12.2	-110.1	-104.7
O=[N+]([O-])c1ccc(-c2cnc(SCc3ccccc3Cl)[nH]2)cc1	2.2	6.3	56.7	-3.2	-88.7
CC(=O)Nc1ccc2c(c1)CCCC2=O	0.3	2.2	-3.5	-4.5	-21.2
C[C@H]1[C@H](C)CC[C@]2(C)CC[C@]3(C)C(=CC[C@@H]4[C@@]5(C)CC[C@@H](O)[C@](C)(C(=O)O)[C@@H]5CC[C@]43C)[C@H]12	101.5*	nt	76.5*	nt	13.8
Cc1cc(Br)c(OCc2ccc(C(=O)N/N=C3\CC4CC=CC34)cc2)c(Br)c1 (stereo not given)	68.1*	1.7	15.0	-8.3	6.1
O=C1/C(=C\c2cccc(O)c2O)SC(=S)N1Cc1ccccc1	93.0*	-5.7	85.9*	-0.5	21.9
COC(=O)c1cc(S(=O)(=O)N2CCN(c3cccc(Cl)c3)CC2)c[nH]1	-9.0	0.7	4.0	2.4	5.2
CCN(c1ccccc1)c1nc(C#N)nc(N(CC)c2ccccc2)n1	19.1	4.4	89.7*	-19.0	-10.0
COc1ccc(N(C(=O)c2ccco2)C(C(=O)NC2CCCCC2)c2cccs2)cc1OC (stereo not given)	-15.7	-0.9	-17.6	-22.6	5.4
CCOC(=O)c1ccc([N+](=O)[O-])c(CS(=O)(=O)c2ccc(Cl)cc2)c1	0.0	0.8	-1.0	-15.9	3.2
Cc1ccc(S(=O)(=O)N2[C@@H](c3ccc(C(C)(C)C)cc3)C(C(=O)O)=CC[C@H]2c2cccc(Cl)c2)cc1	nt	nt	138.2*	nt	nt
COc1ccc(-c2cn(Cc3ccc(C(=O)NCc4ccc(C)cc4)cc3)c(C(C)N)n2)cc1 (stereo not given)	-5.0	nt	2.5	nt	-19.1
CC(C)c1ccc(NC(=O)c2snc3ccc(Cl)cc23)cc1	8.5	8.1	79.5*	-107.8	-369.5
C[C@H]1c2cccc(O)c2C(O)=C2C(=O)[C@]3(O)C(O)=C(C(N)=O)C(=O)[C@@H](N(C)C)C3[C@@H](O)C21 (stereo not given in full)	105.2*	nt	4.2	nt	37.4
Cc1cc(/C=N/Nc2nc(N3CCOCC3)nc(N3CCOCC3)n2)c(C)n1-c1ccccc1	9.6	-3.4	9.7	-31.5	-22.9
O=C(Nc1ccccc1)C(=O)Nc1ccc2c(c1)N(C(=O)C1CC1)CCC2	54.5*	nt	nt	nt	-121.0
O=C(Nc1ccc2nc3n(c(=O)c2c1)CCCC3)c1ccccc1F	0.7	2.6	6.7	-54.5	-67.2
Cc1cc(C)nc(N2CCCC(C(=O)NC(C)C)C2)n1 (stereo not given)	-6.1	4.0	-9.0	-10.6	3.3
CC(=O)NC(CC(=O)NC(C)c1ccc(Cl)cc1Cl)c1ccccc1 (stereo not given)	-5.0	-2.4	2.9	-1.5	14.9
COc1ccc(-c2noc(-c3ccccc3-c3ccccc3)n2)cc1OC	26.3	-6.1	79.9*	-28.7	-2.8
COc1ccc(CC(=O)O/N=C(\N)c2ccccc2)cc1OC	-4.7	3.1	-1.1	-20.3	-52.6
Cc1cccc(OCc2n(CC(=O)OC3CC(C)CCC3C(C)C)c3ccccc3[n+]2C)c1 (stereo not given)	19.5	-0.5	103.4*	-15.8	?
CC(=O)Nc1cccc(C(=O)N/N=C/c2c[nH]c3ccccc23)c1	-6.6	5.4	-4.5	12.3	-7.7
CCCCCCCCCCC[C@@H](C[C@@H]1OC(=O)[C@H]1CCCCCC)OC(=O)[C@H](CC(C)C)NC=O	10.4	0.1	102.4*	-8.0	11.7
O=C(CN1CCCCC1)Nc1cc(Cl)ccc1Oc1ccccc1	14.8	-4.8	71.8	9.5	47.7
CC(C)C[C@H](NC(=O)c1[nH]cnc1C(=O)N[C@H](C)c1ccccc1)C(=O)OC(C)(C)C	57.4*	1.4	45.2	-34.4	28.3
COc1ccc(/C(C)=N\NC(=O)c2ccc3c(c2)OCO3)cc1OC	nt	2.9	-0.5	-46.7	-13.0

Screening results deposited in PubChem by several laboratories.
